Molecules are shown by their SMILES.
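Also: lysate desalted by size exclusion to strip endogenous ATP, peptide intensities built from DIA-NN precursor signals, and peptides missing any value discarded before comparison.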

The experiment has as its target T1, UniProt P76038.
T1 sequence (whole entry): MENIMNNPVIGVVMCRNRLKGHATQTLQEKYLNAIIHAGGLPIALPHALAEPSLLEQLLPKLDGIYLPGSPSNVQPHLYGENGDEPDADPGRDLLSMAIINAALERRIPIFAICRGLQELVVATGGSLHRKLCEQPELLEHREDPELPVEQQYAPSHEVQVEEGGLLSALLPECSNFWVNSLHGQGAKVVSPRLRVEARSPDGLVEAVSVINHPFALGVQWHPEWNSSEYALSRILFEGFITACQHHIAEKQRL
Nature of the experiment: log2 fold change of tryptic peptide abundance, ligand vs vehicle (limited proteolysis) (log2 ratio); higher = more trypsin-susceptible (destabilized). The conditions noted are these: peptide sequence: GLQELVVATGGSLHRK; peptide start residue: 116; ligand concentration: 5 mM; sample: E. coli desalted lysate; replicate design: treated before aliquoting. As to the method:
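HT-PELSA: desalted E. coli K-12 BW25113 lysate (with 12 mM MgCl2) incubated with 5 mM ATP (pH 7) or water for 30 min at 25 C, then a 4 min trypsin pulse at 22 C. Peptides were quantified by DIA-MS (4 replicates). Value is the peptide log2 fold change (treated/control); negative = stabilized. Scale: negative = ligand-stabilized region.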
For the compound `Nc1ncnc2c1ncn2[C@@H]1O[C@H](COP(=O)(O)OP(=O)(O)OP(=O)(O)O)[C@@H](O)[C@H]1O` [adenosine 5'-triphosphate], the log2 fold change was 1.55.
